Structures can show the parent of a compound that is named as a salt. Hit rate of the full screen: of about 5,800 compounds, about 620 (11%) showed activity. Shown is part of a subset that was picked to be rich in actives. Unmarked numbers belong to inactive results.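 The calls were made as follows: active = score above a cut-off or among the top three wells of a plate; in these data no inactive exceeds 0.85.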
Test system: primary human hepatic stellate cells (donor 1)
Assay: scaled lipid accumulation score (0 = DMSO-like, 1 = nortriptyline-like); higher = stronger HSC inactivation (lipid re-accumulation), active = hit call of the paper
Settings: 48 h
Procedure: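 Primary lipid accumulation screen in primary human hepatic stellate cell myofibroblasts (donor 1, passage 8) in 384-well plates. 100 nL of library compound was pin-transferred into 30 µL medium in duplicate, and cells were treated for 48 h. The 'Scaled' score combines distance from plate baseline, toxicity and reproducibility penalties, and is normalised to nortriptyline (positive) and DMSO (negative) controls on each plate. A hit is defined as scaled >0.85 or among the top 3 wells per plate.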

[1] = library stock concentration: 10 mM
[2] = library stock concentration: 3.33 mM
[3] = library stock concentration: 80 uM
[4] = library stock concentration: 400 uM
[5] = library stock concentration: 2 mM
[6] = library stock concentration: 1 mM

In the case of `CNCCNS(=O)(=O)c1cccc2cnccc12` [H-8 dihydrochloride], the “scaled lipid accumulation score” value [1] is reported as 0.048.

`NC(N)=NCCNS(=O)(=O)c1cccc2cnccc12` was tested, and the “scaled lipid accumulation score” value (library stock concentration: 17 mM) was 0.047.

For `CNCCNS(=O)(=O)c1cccc2cnccc12` [H-8, Dihydrochloride], the “scaled lipid accumulation score” value [2] was no more than 0.

With `NC(N)=NCCNS(=O)(=O)c1cccc2cnccc12` [HA 1004, Dihydrochloride] the “scaled lipid accumulation score” value [2] was no more than 0.

With `O=S(=O)(NCCNC/C=C/c1ccc(Br)cc1)c1cccc2cnccc12` [H-89, Dihydrochloride] the “scaled lipid accumulation score” value [2] was no more than 0.

In the case of `Cl.Cl.O=S(=O)(NCCNC/C=C/c1ccc(Br)cc1)c1cccc2cnccc12` [H 89 dihydrochloride], the “scaled lipid accumulation score” value [1] is reported as 1.26 (active).

`O=S(=O)(NCCNC/C=C/c1ccc(Br)cc1)c1cccc2cnccc12` [listing 1 of 2 here] was tested, and the “scaled lipid accumulation score” value [1] was 0.989 (active).

`O=S(=O)(NCCNC/C=C/c1ccc(Br)cc1)c1cccc2cnccc12` [listing 2 of 2 here] was tested, and the “scaled lipid accumulation score” value [3] was no more than 0, the “scaled lipid accumulation score” value [4] was no more than 0 and the “scaled lipid accumulation score” value [5] was 0.134.

In the case of `O=S(=O)(NCCNCC=Cc1ccc(Br)cc1)c1cccc2cnccc12`, the “scaled lipid accumulation score” value [2] is reported as 0.01 and the “scaled lipid accumulation score” value [1] is reported as 0.542.

In the case of `CCCCCC(=O)CC[C@H]1[C@H](O)CC(=O)[C@@H]1C/C=C\CCCC(=O)O` [13,14-dihydro-15-keto Prostaglandin E2], the “scaled lipid accumulation score” value [6] is reported as no more than 0.

For `O=C1NC(=O)c2cc(Nc3ccc(F)cc3)c(Nc3ccc(F)cc3)cc21`, the “scaled lipid accumulation score” value [1] was no more than 0.

With `CC1=C(C(=O)OCCN(Cc2ccccc2)c2ccccc2)C(c2cccc([N+](=O)[O-])c2)C(P2(=O)OCC(C)(C)CO2)=C(C)N1` (stereo not drawn) [Efonidipine hydrochloride monoethanolate] the “scaled lipid accumulation score” value [1] was no more than 0.

With `COc1ccccc1CNC1CCCNC1c1ccccc1` (stereo not drawn) the “scaled lipid accumulation score” value [1] was 0.474.

With `CCCCC[C@H](O)/C=C/C=C\C=C\C=C\[C@@H](O)[C@@H](O)CCCC(=O)O` [Lipoxin A4] the “scaled lipid accumulation score” value (library stock concentration: 100 uM) was no more than -0.021.

With `CC(C)N(CCCNC(=O)Nc1ccc(C(C)(C)C)cc1)C[C@H]1O[C@@H](n2cc(Br)c3c(N)ncnc32)[C@H](O)[C@@H]1O` [listing 1 of 2 here] the “scaled lipid accumulation score” value [2] was 0.805.

In the case of `CC(C)N(CCCNC(=O)Nc1ccc(C(C)(C)C)cc1)C[C@H]1O[C@@H](n2ccc3c(N)ncnc32)[C@H](O)[C@@H]1O`, the “scaled lipid accumulation score” value [2] is reported as 0.204 and the “scaled lipid accumulation score” value [1] is reported as 0.636.

With `CC(C)N(CCCNC(=O)Nc1ccc(C(C)(C)C)cc1)C[C@H]1O[C@@H](n2cc(Br)c3c(N)ncnc32)[C@H](O)[C@@H]1O` [listing 2 of 2 here] the “scaled lipid accumulation score” value [1] was 1.12 (active).

In the case of `CCCCCCCC/C=C/CCCCCCCC(=O)Nc1c(C(C)C)cccc1C(C)C` [Oleic Acid-2,6-diisopropylanilide], the “scaled lipid accumulation score” value [6] is reported as no more than 0.

`CCCCCCCCCCCCCCCCC(=O)NCCO` [Heptadecanoyl Ethanolamide] was tested, and the “scaled lipid accumulation score” value [6] was no more than 0.

For `CC(C)c1cc(C(=O)N2Cc3ccc(CN4CCN(C)CC4)cc3C2)c(O)cc1O`, the “scaled lipid accumulation score” value [2] was 0.544 and the “scaled lipid accumulation score” value [1] was 0.828.

With `C[C@@H](Oc1cc(-n2cnc3ccc(CN4CCN(C)CC4)cc32)sc1C(N)=O)c1ccccc1C(F)(F)F` [listing 1 of 3 here] the “scaled lipid accumulation score” value [3] was no more than 0, the “scaled lipid accumulation score” value [4] was 0.039 and the “scaled lipid accumulation score” value [1] was 0.788.

`C[C@@H](Oc1cc(-n2cnc3ccc(CN4CCN(C)CC4)cc32)sc1C(N)=O)c1ccccc1C(F)(F)F` [listing 2 of 3 here] was tested, and the “scaled lipid accumulation score” value [2] was 1.22 (active).

`COc1cc2ncn(-c3cc(OCc4ccccc4C(F)(F)F)c(C(N)=O)s3)c2cc1OC` [listing 1 of 2 here] was tested, and the “scaled lipid accumulation score” value [3] was no more than 0, the “scaled lipid accumulation score” value [4] was no more than 0 and the “scaled lipid accumulation score” value [5] was no more than 0. For the same molecule, the “scaled lipid accumulation score” value [1] was 0.764.

`COc1cc2ncn(-c3cc(OCc4ccccc4C(F)(F)F)c(C(N)=O)s3)c2cc1OC` [listing 2 of 2 here] was tested, and the “scaled lipid accumulation score” value [1] was 0.992 (active).

`COc1cc2ncn(-c3cc(OCc4ccccc4S(C)(=O)=O)c(C#N)s3)c2cc1OC` [IKK-3 Inhibitor IX] was tested, and the “scaled lipid accumulation score” value [2] was no more than 0.

With `C[C@@H](Oc1cc(-n2cnc3ccc(CN4CCN(C)CC4)cc32)sc1C(N)=O)c1ccccc1C(F)(F)F` [listing 3 of 3 here] the “scaled lipid accumulation score” value [5] was 0.915 (active) and the “scaled lipid accumulation score” value [1] was 1.2 (active).

For `O=C1N(c2ccccc2)c2ccccc2C1(Cc1ccncc1)Cc1ccncc1`, the “scaled lipid accumulation score” value [1] was no more than 0.

With `O=C1N(c2ccccc2)c2ccccc2C1(Cc1ccncc1)Cc1ccncc1` [Linopirdine] the “scaled lipid accumulation score” value [1] was no more than -0.051.

In the case of `O=C1N(c2ccccc2)c2ccccc2C1(Cc1ccncc1)Cc1ccncc1` [Linopirdine dihydrochloride], the “scaled lipid accumulation score” value [1] is reported as no more than -0.001.

With `O=C(O)c1ccc(-c2ccc3cc(O)c(C45CC6CC(CC(C6)C4)C5)cc3c2)cc1` the “scaled lipid accumulation score” value [1] was 0.021.

For `CC[C@H]1OC(=O)[C@H](C)C(=O)[C@H](C)[C@@H](O[C@@H]2O[C@H](C)C[C@H](N(C)C)[C@H]2O)[C@](C)(OC)C[C@@H](C)C(=O)[C@H](C)[C@H]2N(CCCCn3cnc(-c4cccnc4)c3)C(=O)O[C@]12C` [Telithromycin], the “scaled lipid accumulation score” value [1] was no more than -0.027.

For `CC[C@H]1OC(=O)[C@H](C)C(=O)[C@H](C)[C@@H](O[C@@H]2O[C@H](C)C[C@H](N(C)C)[C@H]2O)[C@](C)(OC)C[C@@H](C)C(=O)[C@H](C)[C@H]2N(CCCCn3cnc(-c4cccnc4)c3)C(=O)O[C@]12C`, the “scaled lipid accumulation score” value [1] was 0.448.

`CCCCC[C@H](O)/C=C/[C@H]1C=CC(=O)[C@H]1C/C=C\CCCC(=O)O` [8-iso Prostaglandin A2] was tested, and the “scaled lipid accumulation score” value [6] was no more than 0.

`CCCCCCCCCCCCCC(=O)N[C@H](CO)[C@H](O)c1ccc([N+](=O)[O-])cc1` was tested, and the “scaled lipid accumulation score” value [6] was 0.012.

With `CC(C)C[C@@H](/C=C/S(C)(=O)=O)NC(=O)[C@H](CC(C)C)NC(=O)[C@H](CC(C)C)NC(=O)OCc1ccccc1` the “scaled lipid accumulation score” value (library stock concentration: 9.1 mM) was 0.738.

`OC1CCC(Nc2ncc3nc(Nc4c(F)cc(F)cc4F)n([C@@H]4CCOC4)c3n2)CC1` (stereo partly drawn) was tested, and the “scaled lipid accumulation score” value [3] was no more than 0, the “scaled lipid accumulation score” value [4] was no more than 0 and the “scaled lipid accumulation score” value [5] was no more than 0. For the same molecule, the “scaled lipid accumulation score” value [1] was no more than 0.

In the case of `O=C1O/C(=C/Br)CC[C@@H]1c1cccc2ccccc12` [(R)-Bromoenol lactone], the “scaled lipid accumulation score” value [6] is reported as 0.064.

With `CCOC(=O)C1(CCCCCCOc2ccc(Cl)cc2)CO1` (stereo not drawn) the “scaled lipid accumulation score” value [1] was no more than 0.

In the case of `O=C(O)CCC/C=C\C[C@@H]1[C@@H](/C=C/[C@@H](O)Cc2ccccc2)[C@H](O)C[C@@H]1O` [16-phenyl tetranor Prostaglandin F2.alpha.], the “scaled lipid accumulation score” value [6] is reported as no more than 0.

Reference: the supplement of paper PMC9135407
